Source: PubChem BioAssay (Tox21)
Inconclusive results are not listed. Unmarked numbers belong to inactive results. The source made the active and inactive calls. The call rests on the fitted dose curve; in most records, active means well fitted curve in the direction sought with a large enough effect in the repeat runs; inconclusive means weak or mixed curves; inactive means no such curve, though single readings can be large; an effect the other way counts as inactive or inconclusive.

assay: qHTS RealTime-Glo MT Cell Viability Assay in HepG2 cells - 32 hour (AID 1224877); conditions: RealTime-Glo luminescence; series mostly up to 76.8 µM; activity change, negative = cytotoxic: at the top concentration; further: nearly all actives have a fitted effect of over 55% in size
Outline: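 Tox21 10K library screened in qHTS format on HepG2 cells carrying RealTime-Glo reagents. Compounds were added after a 5 h preincubation, and the luminescent signal from continuous culture was measured repeatedly during 40 h treatment.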
On the % scale 0 is the no-effect control and ±100 the full control effect; potency means the concentration at half of the fitted maximal effect.

For `CCC[CH2][Sn]([CH2]CCC)([O]C(C)=O)[O]C(C)=O`, the Potency was 0.221 µM (active).
In the case of `[F][Sn]([c]1ccccc1)([c]1ccccc1)[c]1ccccc1`, the Potency is reported as 0.347 µM (active).
With `CCC(OC(C)=O)C(CC(C)NC)(c1ccccc1)c1ccccc1` (centres undefined) the Potency was 62.2 µM (active).

Point of comparison: `COP(=S)(NC(C)C)Oc1ccc(C)cc1[N+](=O)[O-]` (centres undefined), “activity change, negative = cytotoxic” value -12.9%. Against it:
- CC(=O)[O-].CC(=O)[O-].O.O.[Zn+2] — higher, 0.386%
- CO/N=C(\C(=O)OC)c1ccccc1CO/N=C(\C)c1cccc(C(F)(F)F)c1 — higher, -5.83%
- CNC(=O)/C=C(\C)OP(=O)(OC)OC — higher, 2.55%
- Nc1nc(N)c(N)c(N)n1 — higher, 15.3%
- Nc1ccccc1-c1ccccc1 — higher, 0.0882%
- O=S(=O)(NS(=O)(=O)C(F)(F)F)C(F)(F)F — lower, -21.1%
- O=C(NC(=O)c1ccccc1Cl)Nc1ccc(OC(F)(F)F)cc1 — higher, -6.04%
- CCC(C)Nc1c([N+](=O)[O-])cc(C(C)(C)C)cc1[N+](=O)[O-] (centres undefined) — higher, -5.43%
- C[C@H]1[C@H](c2ccc(Cl)cc2)SC(=O)N1C(=O)NC1CCCCC1 — lower, -13.8%
- CC(C)(C)c1ccc(OP(=O)(Oc2ccccc2)Oc2ccccc2)cc1 — higher, -1.3%
- Clc1ccc(C(c2ccc(Cl)cc2)C(Cl)Cl)cc1 — higher, -3.99%
- Oc1cccc(Cl)c1Cl — higher, 1.03%
- Cc1c([N+](=O)[O-])c(C)c([N+](=O)[O-])c(C(C)(C)C)c1[N+](=O)[O-] — higher, -9.77%
- CCOC(=O)Cc1ccccc1 — higher, 0.215%
- CCC(C)c1cccc(C(C)CC)c1O (centres undefined) — higher, -7.59%
- Nc1ccc(N=Nc2ccccc2)cc1 — higher, -7.63%
- CC1CN1 (centres undefined) — higher, -2.52%
- O.O.O.O.O.O.O.O=S(=O)([O-])[O-].[Co+2] — higher, 1.3%
- O=[N+]([O-])C(Br)Br — lower, -17.9%
- CCCCCCC[CH2][Sn]([Cl])([Cl])[CH2]CCCCCCC — higher, -4.32%
- Cc1c([N+](=O)[O-])cc2c(c1[N+](=O)[O-])C(C)(C)CC2(C)C — higher, -5.75%
- CCCCCCCc1ccc(O)cc1 — lower, -22%
- COC(=O)N(OC)c1ccccc1COc1ccn(-c2ccc(Cl)cc2)n1 — lower, -16.8%
- O=[N+]([O-])c1ccc(Cl)c(Cl)c1Cl — higher, 1.22%
- CN1CCc2cc3c(cc2C1O)OCO3 (centres undefined) — higher, 0.217%
- ClC(Cl)C(Cl)(Cl)Cl — higher, 1.25%

Point of comparison: `c1ccc2nc(N3CCNCC3)ccc2c1`, “activity change, negative = cytotoxic” value -7.22% [at 35.3 µM]. Against it:
- O=C(N[C@H]1N=C(c2ccccc2F)c2cccc3c2N(CC3)C1=O)c1cc2ccccc2[nH]1 — lower, -20.1% [at 35.3 µM]
- CC1=C2C[C@H]3[C@@H](CC=C4C[C@@H](O)CC[C@@]43C)[C@@H]2CC[C@]12O[C@@H]1C[C@H](C)CN[C@H]1[C@H]2C — lower, -15.3% [at 35.3 µM]
- Oc1ccc2[nH]cc(CCCCN3CC=C(c4ccccc4)CC3)c2c1 — lower, -20.1% [at 35.3 µM]
- C[C@]12CC[C@H]3[C@@H](CCC4=CC(=O)CC[C@@H]43)[C@@H]1CC[C@@H]2OC(=O)CCc1ccco1 — lower, -10.1% [at 35.3 µM]

assay: A CellTox Green Cytotoxicity Assay to monitor cytotoxicity in HepG2 cells - 24 hour (AID 1224878); conditions: CellTox Green fluorescence; series mostly up to 76.8 µM; cytotoxicity: at the top concentration; further: nearly all actives have a fitted effect of over 45% in size
Outline: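 HepG2, 600 cells/well premixed w/ CellTox Green; 5 h settle, 37 C/5% CO2; pintool cpd add (DMSO); 37 C, 40 h; fluorescence read at 0, 8, 16, 24, 32, 40 h.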

With `CCC[CH2][Sn]([CH2]CCC)([O]C(C)=O)[O]C(C)=O` the Potency was 0.312 µM (active).
For `[F][Sn]([c]1ccccc1)([c]1ccccc1)[c]1ccccc1`, the Potency was 2.19 µM (active).
In the case of `Nc1nc(N)c(N)c(N)n1`, the Potency is reported as 55.2 µM (active).
In the case of `O=S(=O)(NS(=O)(=O)C(F)(F)F)C(F)(F)F`, the Potency is reported as 48.9 µM (active).
In the case of `CCC(OC(C)=O)C(CC(C)NC)(c1ccccc1)c1ccccc1` (centres undefined), the Potency is reported as 55.4 µM (active).
In the case of `CCC(C)c1cccc(C(C)CC)c1O` (centres undefined), the Potency is reported as 19.5 µM (active).
In the case of `Oc1ccc2[nH]cc(CCCCN3CC=C(c4ccccc4)CC3)c2c1`, the Potency is reported as 19 µM (active).
In the case of `CCCCCCCc1ccc(O)cc1`, the Potency is reported as 21.9 µM (active).

Point of comparison: `Nc1ccc(N=Nc2ccccc2)cc1`, “cytotoxicity” value 3.13%. Against it:
- CC(=O)[O-].CC(=O)[O-].O.O.[Zn+2] — higher, 3.57%
- CO/N=C(\C(=O)OC)c1ccccc1CO/N=C(\C)c1cccc(C(F)(F)F)c1 — lower, -1.16%
- CNC(=O)/C=C(\C)OP(=O)(OC)OC — higher, 3.38%
- Nc1ccccc1-c1ccccc1 — higher, 5.69%
- O.O.O.O=C([O-])[C@H]([O-])[C@@H]([O-])C(=O)[O-].O=C([O-])[C@H]([O-])[C@@H]([O-])C(=O)[O-].[K+].[K+].[Sb+3].[Sb+3] — higher, 6.89%
- O=C(NC(=O)c1ccccc1Cl)Nc1ccc(OC(F)(F)F)cc1 — lower, -0.612%
- CCC(C)Nc1c([N+](=O)[O-])cc(C(C)(C)C)cc1[N+](=O)[O-] (centres undefined) — lower, 2.41%
- C[C@H]1[C@H](c2ccc(Cl)cc2)SC(=O)N1C(=O)NC1CCCCC1 — lower, 0.599%
- CC(C)(C)c1ccc(OP(=O)(Oc2ccccc2)Oc2ccccc2)cc1 — lower, 0.0823%
- Clc1ccc(C(c2ccc(Cl)cc2)C(Cl)Cl)cc1 — higher, 3.71%
- Oc1cccc(Cl)c1Cl — lower, -2.49%
- Cc1c([N+](=O)[O-])c(C)c([N+](=O)[O-])c(C(C)(C)C)c1[N+](=O)[O-] — lower, -4.76%
- CCOC(=O)Cc1ccccc1 — lower, 2.22%
- CC1CN1 (centres undefined) — lower, 1.84%
- O.O.O.O.O.O.O.O=S(=O)([O-])[O-].[Co+2] — lower, -0.809%
- O=[N+]([O-])C(Br)Br — higher, 17%
- CCCCCCC[CH2][Sn]([Cl])([Cl])[CH2]CCCCCCC — lower, -5.86%
- Cc1c([N+](=O)[O-])cc2c(c1[N+](=O)[O-])C(C)(C)CC2(C)C — lower, -14.1%
- COP(=S)(NC(C)C)Oc1ccc(C)cc1[N+](=O)[O-] (centres undefined) — lower, -11.8%
- COC(=O)N(OC)c1ccccc1COc1ccn(-c2ccc(Cl)cc2)n1 — lower, -10.3%
- O=[N+]([O-])c1ccc(Cl)c(Cl)c1Cl — higher, 10.7%
- CO/N=C(/C1=NOCCO1)c1ccccc1Oc1ncnc(Oc2ccccc2Cl)c1F — lower, -4.8%
- CN1CCc2cc3c(cc2C1O)OCO3 (centres undefined) — lower, -2.8%
- ClC(Cl)C(Cl)(Cl)Cl — lower, 0.935%

In the case of `c1ccc2nc(N3CCNCC3)ccc2c1`, the “cytotoxicity” value is reported as 26.9% [at 35.3 µM].
